Measurements as given in the supplement of paper PMC11417369.
Whole data set: some 25,000 sequences, median “ln(normalized median fluorescence intensity)” near 6.7, cut for the highest 2% near 10. What follows is part of a selection rich in the highest values, with near analogues and random picks from the rest.

Each sequence was assayed on PfHDP1 homeodomain (GST-tagged) (assay: gcPBM binding intensity (ln(normalized median fluorescence intensity)); higher = stronger DNA binding).
Outline: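 Plasmodium falciparum DNA-binding domains carrying a GST tag were expressed in E. coli and applied for 1 h, at about 25 μg on average, to an Agilent 4 × 180k array. The array held primer-extended double-stranded 36-bp intergenic genomic probes together with negative controls, and binding took place in 1× PBS with 1% milk, 0.2 mg/ml BSA, 0.5% salmon testes DNA and 0.03% Triton X-100. An Alexa488 anti-GST antibody detected bound protein, and the array was scanned at 488 nm. Binding intensity is taken as the highest Masliner-normalised natural-log median intensity across replicate spots of either probe orientation.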

Sequence | gcPBM binding intensity (ln)
TATTCTTACAAAAGTAGTACAATCATTCATATTTTT [XGTACX_site631] | 6.42
TTTTGAAACATATGATGTACACGAACATTTAAAAAA [XGTACX_site474] | 6.6
TAGTATAATATGAACACACACACACGCACAAAAAAA [CACACA_site7035] | 7.3
ATTATGCACGGACACACACACACACCCCTAAAAAAT [CACACA_site5426] | 10.5
TTTATTTATTATTAAAGTACTAAAATATATTATTAT [XGTACX_site4887] | 6.24
AAAAAAAATGGATGATCACACACTTCATAAAAATTG [CACACA_site2213] | 6.14
CTTTTTTTAATATGCACACATATATTTTATATATTA [CACACA_site2077] | 10.3
TGTATAAAAGTTTATACACACATTTGATATATTTCA [CACACA_site6606] | 6.58
AATATAATATATTGCACACAAAAAGTGAATTATTCT [CACACA_site1684] | 10.7
CTATTTTATATGTGCACACATATACACCCACAAATA [CACACA_site1131] | 10.1
TTCATATAATTCATCTGTACATATTGATAGTATGCA [XGTACX_site6386] | 6.29
AAAAAAAAAAAAAACACACACATATAATATATTTAA [CACACA_site1337] | 6.35
AAAAAATATAGATGCACACACAAAAAAACAAATTAA [CACACA_site6718] | 8.71
TATAAAAAATAAAAAGTTTAATGAATATTTCTTTTA [TGCATGCA_negctrl_site379] | 5.53
TACATATAAACAATAACACACACCTAGGTACATGGA [CACACA_site8178] | 6.49
TATATACATATATGCACACAAAAAAATATATATTTT [CACACA_site1729] | 10.1
CATATATATTTGTTCACACACACACTAATAAAAAAA [CACACA_site8787] | 6.85
AGTGATTATTAATAATGTACATATCTATAAATATAT [XGTACX_site4734] | 6.43
TTCCCAACATGATATTGTACATTTAATTATAATTAA [XGTACX_site7029] | 7.08
GTAAATATGTTTATTAGTACACATATGAAAATAAAT [XGTACX_site5820] | 6.42

Sequence | gcPBM binding intensity (ln)
ATATATATATATATATGTACATACATACATAGAACT [XGTACX_site2214] | 9.21
TATTCAGGTCCAATGGTGCAATATATTTTTGTAATA [GTGCAC_site9607] | 10.6
TTATTTATTTTTATATGTACACAAAAAAAAAAAAAA [XGTACX_site1459] | 6.53
ATATACATATCATGTAGTACAATTTTTTTACTTTTT [XGTACX_site7988] | 6.14
TTTGTATTACGTTTGTGTACATATACAATGTGTTTT [XGTACX_site7708] | 6.38
TGAAATTTGTTATATGCATGTAAAATATTACGACGA [TGCATGCA_site201] | 6.59
AATATAAACAGACACACACACATATAGATTTATATT [CACACA_site7382] | 6.8
TATTATAATATATTTGTGCACATAATACCTCCGCTA [GTGCAC_site9570] | 10.9
GTACTTGTATTATGCACACATATAATTAAACATATA [CACACA_site3312] | 10.1
ATTATATATAAGAAGAGTACTGAATATGTGCAATAT [XGTACX_site4471] | 11.2
AACCATAAATAATTATGTACTAAAAAAAATATATAT [XGTACX_site3415] | 6.7
AGTAGTCTGGAGAAGAGTACATAGTATCTGGTAGCT [XGTACX_site2017] | 6.4
ATAATATATATATATGCATGTACATATTTATCTTTA [TGCATGCA_site32] | 6.74
TAATATAATCTGAGTGCACACAAATAAATAAACATA [CACACA_site8032] | 11.2
AAATATTACATACACGCACACATTAATATATTTAAA [CACACA_site2603] | 7.25
TGCTGTATATTTTTCTGTACACATTTATATATTCCA [XGTACX_site6244] | 6.65
ATAAAATATAAAAACGCACACAATTATAAGGGTGTA [CACACA_site177] | 6.96
TAAATTATATTATGCACACTTAAAAATATATTTAAC [CACACA_site3512] | 9.29
GTAATTTTTTTCTATACACACATATCTATAATATAT [CACACA_site7284] | 6.94
ATTCTATTCTCCTTCACACACAAAAATATTTCATCA [CACACA_site2360] | 6.98

Sequence | gcPBM binding intensity (ln)
TTAAGATATGTATATCGTACATGACATTAAAAATTT [XGTACX_site3352] | 6.02
GTATGTATATATATATGTACATACTGTTTATCGTTA [XGTACX_site6168] | 6.4
TATATGCCTATAAGAAGTACTGTGTAATGTAATATA [XGTACX_site8089] | 6.67
TACGTAATAATATGCACACAAATAAACTTTATAAAT [CACACA_site3501] | 9.89
TTTATATTTAAAAGGATGCACTACAAATTCTAAATA | 7.36
AGATAAAAAAAGTACACACACACATATATATATATA [CACACA_site3072] | 9.22
ACTAAACTTATATGTACACACATATAACATTAATTT [CACACA_site2258] | 6.67
TAAAATAAAAAGTTTACACACATATATAATTTTAAT [CACACA_site662] | 6.24
ATGGTGCAACATTATGCACACCGTTAAATAACTAAT [CACACA_site9280] | 11.7
TTAAAAAAATTAATATGTACATATATTTATATATAT [XGTACX_site5317] | 6.54
CATTTGCACACGCACACACACATAAAAAGAAAAATA [CACACA_site6297] | 10.8
ATATACTTATATATTGCACACATCTAATATTTTGAA [CACACA_site3165] | 10.5
TATAATATAATATATGCACACAAATATGTATATATG [CACACA_site8664] | 9.95
GTATAAAAATTTAGGAGTACAATATATTTATAATAT [XGTACX_site2127] | 6.5
TAGGTCATATTTTTTGCACACAAAAAAAAATATAAA [CACACA_site3380] | 9.79
TTTTTTATTTTGTGCACACACATAAAAATATAAATA [CACACA_site6497] | 11.4
GTGAAATATGCAAACACACACGAGAAAAATGTATAT [CACACA_site7488] | 6.99
TTTTTTTTTTTATGTGCACACAAAAGATGCTTATAT [CACACA_site2347] | 10.7
TTTATAAAATTTATTGCACACAATTATTTTATAATT [CACACA_site2489] | 9.98
TTTTTTTTTGTTAAAGTGCATATATTAAATTTTCCT [GTGCAC_site9677] | 7.82
